Experimental data from PubChem BioAssay AID977624 (Broad Institute, 2014).
Fewer than 10 of roughly 1,800 compounds were called active. About 44% were inconclusive and are not listed.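 The calls were made as follows: active = compound lowering the normal-ribosome reporter at least twice as much as the humanized-ribosome reporter, growth loss under a set limit; inconclusive = no clear call, values can overlap the other calls; inactive = the rest.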 A selection follows.

experiment: wild-type E. coli growth inhibition versus h34 humanized strain – h34 mutant RFP, wild-type GFP, cherry-pick, dose response (AID 977624); details: fluorescence, 24 h; series mostly up to 50 µM

outcome, inactive:
C=CCNC(=O)c1ccccc1CCc1ccccc1
C=CCN(CC(O)c1cccc([N+](=O)[O-])c1)C(C)CCc1ccccc1 (stereo unspecified)
CO[C@@H]1CN(C)C(=O)c2cc(NC(=O)C3CCCC3)ccc2OC[C@@H](C)N(C(=O)Nc2ccc(C(F)(F)F)cc2)C[C@H]1C
COc1ccc(OC)c(CN2CCCC(C(=O)c3ccccc3SC)C2)c1 (stereo unspecified)
CCN1CCN(c2c(Cl)cccc2NC(=O)c2ccc([N+](=O)[O-])o2)CC1
CCN(C(=O)CSc1cc(C)c2ccc(OC)cc2n1)C1CCS(=O)(=O)C1 (stereo unspecified)
Cc1noc(NS(=O)(=O)c2ccc(NC(=O)c3cc(-c4ccccc4Cl)nc4ccccc34)cc2)c1C
O=C(COC(=O)C1CC1)Nc1nc(-c2ccc(F)c(F)c2)cs1
COc1cccc(NC(=O)c2ccc(C(=O)c3ccccc3)o2)c1
COc1ccc(C(=O)C2CCCN(C(=O)c3noc4c3CCCC4)C2)cc1F (stereo unspecified)
COc1ccc(C(=O)N(c2ccccc2)c2nccc3ccccc23)cc1OC
COc1ccc(C2CC(=O)CCN2S(=O)(=O)c2ccc(C)cc2)cc1 (stereo unspecified)
O=C(NCc1ccc(S(=O)(=O)Nc2ccccc2Cl)s1)c1ccccc1
Cc1ccc(C)c(-c2[nH]ncc2CN2CCCC(CO)(Cc3ccccc3C)C2)c1 (stereo unspecified)
Cc1nn(-c2cccc(Cl)c2)nc1C(=O)O
CC1CCN(c2ccc3nnc(CCC(=O)Nc4cccc(F)c4)n3n2)CC1
O=C1c2ccccc2NC(c2ccc(-c3cccc([N+](=O)[O-])c3)o2)N1O (stereo unspecified)
COc1ccc(OC)c(-c2csc(NC(=O)C3COc4ccccc4O3)n2)c1 (stereo unspecified)
COc1ccc(-n2nc3cc(N)c(Br)cc3n2)cc1
CN1C(=O)c2cc(NC(=O)c3cccc(F)c3)ccc2OC[C@H]2O[C@@H](CC(=O)N3CCc4ccccc4C3)CC[C@@H]21
Brc1cc2c(cc1Br)OCCOCCOCCO2
COC(=O)CC#C[C@H](C)[C@@H](NS(=O)(=O)c1ccc([N+](=O)[O-])cc1)C(C)(C)C
Cc1cc(C(=O)NCCC2=CCCCC2)ccc1[N+](=O)[O-]
CN(C)S(=O)(=O)c1ccc(Cl)c(C(=O)OCC(=O)NC(=O)c2cccn2C)c1
COC(=O)c1cc(S(=O)(=O)NCc2ccc3c(c2)OCO3)cn1C
Cc1ccc(-c2cc(-c3ccc(C)cc3)[n+](-c3ccc(C(=O)[O-])cc3)c(-c3ccc(C)cc3)c2)cc1
CC(=O)Nc1ccc(NS(=O)(=O)c2ccc(Cl)s2)cc1
CN(c1ccc(C(=O)NCc2cccs2)cc1)S(=O)(=O)c1ccccc1
CCn1nc(C(=O)OCc2cccc(S(=O)(=O)N(C)C)c2)c2ccccc2c1=O
COc1cccc(NC(=O)CSc2nc3c(sc4ccccc43)c(=O)n2CCN(C)C)c1
O=C(CC1C(=O)NCCN1CC1CCCCC1)NCc1ccc(F)cc1F (stereo unspecified)
CC(=O)N1CCN(c2nc(-c3cccs3)nc3ccccc23)CC1
COc1ccc(NC(=O)c2sccc2-n2cccc2)cc1
O=C(Cc1ccc(NC(=O)C2CCCN(C(=O)CCc3ccccc3)C2)cc1)Nc1cccc(C(=O)N2CCCC2)c1 (stereo unspecified)
COc1ccc(Nc2nc(NCCO)nc(N3CCCC3)n2)cc1
CC(C)[C@H](NC(=O)c1ccc([N+](=O)[O-])cc1Cl)C(=O)N1CCN(C/C=C/c2ccccc2)CC1
COc1ccccc1NC(=O)CN1CCSc2ccccc21
O=C(NCc1ccccc1Cl)[C@H]1CCCN1C(=O)[C@H]1CCCN1C(=O)c1cccc2ccccc12
CC1(C(=O)Nc2ccc3c(c2)OCCO3)CSCC(=O)N1CCOc1ccccc1 (stereo unspecified)
O=S(=O)(c1cnc(Cl)c(Cl)c1)N1CCCc2ccccc21
CCOC(=O)C1(CCCc2ccccc2)CCN(C(=O)CCn2cncn2)CC1
